Source: the OligoGym collection

Target: YIPF6
Test: pooled miR-30 sensor sort-seq; sequence = guide strand
Settings: shRNA
Further: reference of the scale not given here.

| Sequence | sensor-assay potency score (higher = more potent) |
| --- | --- |
| TTGAGGGTGATGGTAACTGCAC | -0.917 |
| TCACTATCTGCAGAGTCTCTTT | -0.696 |
| TAAACAGCTAGGGCTCTGCGGT | -0.877 |
| TAGGAATGGTGATTTCTCCTTC | 0.33 |
| TTTTAGATCACGCATGATGGTA | -0.619 |
| TTACAGGTCCTGGATCAGCCAA | -1.45 |
| TATCTGCAGAGTCTCTTTGCAG | -1.39 |
| TTGTGAGATGGATATATCTGAA | -0.839 |
| TTTCACTATCTGCAGAGTCTCT | -0.747 |
| TCTCTTTGCAGCATTAATGCGA | -0.247 |
| TTTGAGTTGAGGGTGATGGTAA | -0.386 |
| TTTAGATCACGCATGATGGTAT | 0.00293 |

Target: YJEFN3
Test: as above
Settings: shRNA

| Sequence | sensor-assay potency score (higher = more potent) |
| --- | --- |
| TTGAGCGTGGCCAGCGCGCGGG | -0.949 |
| ATAGGCTTCGTTAATGAGCTGC | 0.277 |
| TGTCCATCTTCTCGCACTGGGT | -1.09 |
| TTCGTTAATGAGCTGCACCTCA | -0.35 |
| TTAATGAGCTGCACCTCAGTGG | 0.0127 |
| ATGGACAGCAGCTTGAGCGTGG | 0.0409 |
| TCATCGGGCACGAACCTGCCGG | -1.06 |
| ATGACCGCACAGCTCCACGAGC | -1.82 |
| TCCATCTTCTCGCACTGGGTGG | -1.52 |
| AATCGCTGCCGGTCTCTGCGTC | -0.877 |
| ATGTCCATCTTCTCGCACTGGG | -1.01 |
| TAGCATGACCGCACAGCTCCAC | -0.593 |
